Records with an inconclusive call do not appear. A call without a number means that no potency is given here. Active and inactive are the calls of the source. Calls come from the whole dose curve; as a rule, active = well fitted inhibition curve with a large enough effect; inconclusive = small, poorly fitted or top-dose-only effect; inactive = flat fitted curve, though single readings scatter.
Potency is the fitted concentration of half-maximal effect.

Voltage-gated inwardly rectifying potassium channel KCNH2 (Homo sapiens), sequence (Q12809 whole entry, looked up): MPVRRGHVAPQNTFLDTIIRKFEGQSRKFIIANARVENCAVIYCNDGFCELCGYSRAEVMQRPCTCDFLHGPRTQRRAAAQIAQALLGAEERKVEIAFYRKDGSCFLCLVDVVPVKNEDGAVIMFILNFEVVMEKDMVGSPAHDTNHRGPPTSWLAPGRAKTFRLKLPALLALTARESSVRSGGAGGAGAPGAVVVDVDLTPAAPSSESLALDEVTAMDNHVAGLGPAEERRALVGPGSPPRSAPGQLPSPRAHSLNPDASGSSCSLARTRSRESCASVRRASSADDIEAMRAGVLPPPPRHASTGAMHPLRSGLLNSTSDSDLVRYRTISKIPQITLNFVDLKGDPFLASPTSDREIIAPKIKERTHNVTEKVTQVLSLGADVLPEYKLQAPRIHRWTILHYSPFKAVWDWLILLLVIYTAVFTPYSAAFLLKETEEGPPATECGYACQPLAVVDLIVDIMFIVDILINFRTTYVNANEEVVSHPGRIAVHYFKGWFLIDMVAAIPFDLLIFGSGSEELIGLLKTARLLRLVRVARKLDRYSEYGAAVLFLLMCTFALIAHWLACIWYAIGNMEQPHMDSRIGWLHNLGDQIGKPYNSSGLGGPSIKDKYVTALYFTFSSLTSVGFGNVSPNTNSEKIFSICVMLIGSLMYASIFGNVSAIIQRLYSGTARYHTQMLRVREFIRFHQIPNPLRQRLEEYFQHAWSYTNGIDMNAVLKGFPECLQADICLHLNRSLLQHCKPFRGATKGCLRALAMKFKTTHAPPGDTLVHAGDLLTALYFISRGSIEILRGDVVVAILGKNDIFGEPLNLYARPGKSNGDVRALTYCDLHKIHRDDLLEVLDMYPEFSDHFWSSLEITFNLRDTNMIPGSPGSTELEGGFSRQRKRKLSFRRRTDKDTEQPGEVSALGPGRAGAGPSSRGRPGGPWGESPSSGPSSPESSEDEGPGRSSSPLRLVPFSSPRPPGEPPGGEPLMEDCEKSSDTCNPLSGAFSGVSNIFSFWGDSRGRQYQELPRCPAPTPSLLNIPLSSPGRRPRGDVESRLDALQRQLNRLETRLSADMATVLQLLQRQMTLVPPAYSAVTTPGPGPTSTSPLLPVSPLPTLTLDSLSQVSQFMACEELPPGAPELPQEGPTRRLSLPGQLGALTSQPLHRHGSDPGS

For the assay, the target named is Voltage-gated inwardly rectifying potassium channel KCNH2 (Homo sapiens) (UniProt Q12809). Briefly: qHTS Assay for Small Molecule Inhibitors of the Human hERG Channel Activity (AID 588834).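 Note: lower thallium flux fluorescence means stronger hERG block; nearly all actives have a fitted effect of over 50% in size.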 The following applies: U2OS BacMam hERG, FluxOR thallium flux fluorescence; series mostly up to 46.1 µM. The essentials:
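Homogeneous FluxOR thallium flux assay using hERG-expressing U2OS cells (BacMam). Compound treatment about 10 minutes preceded stimulation; reduced fluorescence taken as channel block.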
As for `CC1(C)O[C@@H]2[C@@H](CO[C@@]3(COS(N)(=O)=O)OC(C)(C)O[C@@H]23)O1`, the Potency entry was “inactive”. Next, `CC(=O)[C@H]1CC[C@H]2[C@@H]3C[C@H](C)C4=CC(=O)CC[C@]4(C)[C@H]3[C@@H](O)C[C@]12C`: “inactive”; `CC1(C)O[C@@H]2C[C@H]3[C@@H]4C[C@H](F)C5=CC(=O)C=C[C@]5(C)[C@H]4[C@@H](O)C[C@]3(C)[C@]2(C(=O)CO)O1`: “inactive”; `O=c1c(-c2ccccc2)c1-c1ccccc1`: “inactive”.

With `C[C@]12CC[C@H]3[C@@H](CCC4=CC(=O)CC[C@@]43C)[C@@H]1CC[C@@H]2C(=O)CO`, the Potency result was “inactive”. For `COc1cccc(OC)c1C(=O)N[C@@H]1C(=O)N2[C@@H]1SC(C)(C)[C@@H]2C(=O)O` the value was “inactive”. In the case of `CC(=O)OCC(=O)[C@@]12N=C(C)O[C@@H]1C[C@H]1[C@@H]3CCC4=CC(=O)C=C[C@]4(C)[C@H]3[C@@H](O)C[C@@]12C`, the Potency result is “inactive”.

Regarding `CCCC(=O)Nc1ccc(OCC(O)CNC(C)C)c(C(C)=O)c1` (stereo unspecified), the Potency result was “inactive”. Turning to `O=c1[nH]c(=O)n([C@H]2C[C@H](O)[C@@H](CO)O2)cc1C(F)(F)F`, the Potency entry is “inactive”. On to `Nc1ccc(C(=O)Nc2ccccc2N)cc1`, for which the Potency result was “inactive”. Next, `CN1CCCC(CC2c3ccccc3Sc3ccccc32)C1` (stereo unspecified): 4.47 µM (active); `CC(=O)OCC(=O)[C@@]1(O)CC[C@H]2[C@@H]3CCC4=CC(=O)C=C[C@]4(C)[C@H]3[C@@H](O)C[C@@]21C`: “inactive”. For `C[C@]12CCC(=O)C=C1[C@@H]1C[C@@H]1[C@H]1[C@@H]3[C@@H]4C[C@@H]4[C@@]4(CCC(=O)O4)[C@@]3(C)CC[C@@H]12` the value was “inactive”; for `CC1(C)O[C@@H]2C[C@H]3[C@@H]4CCC5=CC(=O)CC[C@]5(C)[C@@]4(F)[C@@H](O)C[C@]3(C)[C@]2(C(=O)CCl)O1`, “inactive”.

As to `OC[C@H]1O[C@@H](n2cnc3c(=S)nc[nH]c32)[C@H](O)[C@@H]1O`, the Potency entry is “inactive”. Take `Nc1nc2ncc(CNc3ccc(C(=O)N[C@@H](CCC(=O)O)C(=O)O)cc3)nc2c(=O)[nH]1`: the Potency result is “inactive”. As for `CCCSS/C(CCO)=C(\C)N(C=O)Cc1cnc(C)nc1N`, the Potency is 11.2 µM (active).

Turning to `CCOC(=O)[C@H](CCc1ccccc1)N[C@@H](C)C(=O)N1Cc2ccccc2C[C@H]1C(=O)O`, the Potency result was “inactive”. `Cc1cc(N)c2cc(NC(=O)Nc3ccc4nc(C)cc(N)c4c3)ccc2n1`: the Potency entry is “inactive”. `NC[C@H]1O[C@H](O[C@H]2[C@H](O[C@@H]3O[C@H](CO)[C@@H](O)[C@H]3O)C(O)[C@H](N)C[C@@H]2N)[C@H](N)[C@@H](O)[C@@H]1O` (stereo partly specified): the Potency result is “inactive”. On to `CC(=O)O[C@]1(C(C)=O)CC[C@H]2[C@@H]3C[C@H](C)C4=CC(=O)CC[C@]4(C)[C@H]3CC[C@@]21C`, for which the Potency result is “inactive”. In the case of `CCN(CCCCOC(=O)c1ccc(OC)c(OC)c1)C(C)Cc1ccc(OC)cc1` (stereo unspecified), the Potency was 2.24 µM (active). Turning to `CC(=O)OCC(=O)[C@@]1(O)[C@H](C)C[C@H]2[C@@H]3CCC4=CC(=O)C=C[C@]4(C)[C@@]3(F)[C@@H](O)C[C@@]21C`, the Potency entry is “inactive”. Regarding `CC(Cc1ccccc1)(NC(=O)CN)c1ccccc1` (stereo unspecified), the Potency entry was “inactive”. Regarding `CCCCCCCCCCCCCCNCCO`, the Potency entry is “inactive”. Turning to `COc1ccc(OC)c(C(O)CNC(=O)CN)c1` (stereo unspecified), the Potency result is “inactive”.

For `O=C(N/N=C/c1ccccc1O)c1ccncc1`, the Potency result is “inactive”.

In the case of `C=C1C[C@H]2[C@@H]3C=C(C)C4=CC(=O)CC[C@]4(C)[C@H]3CC[C@]2(C)[C@@]1(OC(C)=O)C(C)=O`, the Potency result is “inactive”. Regarding `CN(C/C=C/c1ccccc1)Cc1cccc2ccccc12`, the Potency was 10 µM (active). For `CC(=O)Nc1c(I)cc(I)c(C(=O)O)c1I` the value was “inactive”; for `CCn1cc(C(=O)O)c(=O)c2cnc(N3CCCC3)nc21`, “inactive”. `NC(=O)CC[C@@H]1NC(=O)[C@H](Cc2ccccc2)NC(=O)[C@H](Cc2ccc(O)cc2)NC(=O)CCSSC[C@@H](C(=O)N2CCC[C@H]2C(=O)N[C@@H](CCCN=C(N)N)C(=O)NCC(N)=O)NC(=O)[C@H](CC(N)=O)NC1=O`: the Potency entry is “inactive”. Next, `CCCCC(=O)O[C@]1(C(=O)CO)CC[C@H]2[C@@H]3CCC4=CC(=O)CC[C@]4(C)[C@H]3[C@@H](O)C[C@@]21C`: “inactive”; `OC[C@@H](O)[C@@H](O[C@@H]1O[C@H](CO)[C@H](O)[C@H](O)[C@H]1O)[C@H](O)[C@@H](O)CO`: “inactive”; `N[C@@H](CCC(=O)N[C@@H](CS)C(=O)NCC(=O)O)C(=O)O`: “inactive”. Consider `Cc1cc(O)c(C(C)C)cc1Cl`, for which the Potency result was “inactive”.

The record behind these values is PubChem BioAssay (NCATS).
